# Source: PubChem BioAssay
# Target: Carbonic anhydrase 2 (Homo sapiens) (UniProt P00918)
# Experiment: CAII small-molecule binders, profiling panel, biochemical, small-molecule microarray, Alexa647-labelled CAII (AID 1122)
# Conditions: CAII-A647 binding fluorescence, higher = more signal
row,SMILES,composite z-score
1,CCCN1C(=O)[C@@]2(CCS(=O)(=O)c3ccccc3)N=C(c3ccc(OCCCO)cc3)O[C@H]2c2ccccc21,0.294
2,O=C(O)[C@@H]1Cc2c([nH]c3ccccc23)[C@@H](c2ccccc2)N1,-0.0448
3,C[C@@H]1CC[C@H]2C(=O)N3CCC[C@H]3C(=O)N2[C@H]1c1ccc(Br)cc1,-0.213
4,CCC#CCN(Cc1ccccc1Br)[C@H](/C=C/c1ccccc1)[C@@H](O)Cc1ccccc1,-0.225
5,[N-]=[N+]=NCc1ccccc1C[C@]1(C(N)=O)N=C(c2ccc(OCCCO)cc2)O[C@H]1c1ccccc1CN=[N+]=[N-],0.667
6,C=CCC(OC(C)=O)[C@@H]1[C@@H](N(Cc2ccc(-c3ccccc3)cc2)C(=O)c2ccc(-c3ccccc3)cc2)c2cc(OCCCO)ccc2N1C(=O)Cc1ccc(OC)cc1 (some centres undefined),0.0703
7,O=C1C[C@@](C(=O)NC2CC2)(c2ccc([N+](=O)[O-])cc2)[C@@H](c2ccc(CO)cc2I)N1CC12CC3CC(CC(C3)C1)C2,0.473
8,Cc1ccc(N2C(=O)c3ccccc3[C@@H](C(=O)NCC(F)(F)F)[C@@H]2c2ccc(CO)cc2)nc1,0.844
9,C=CC[C@]1(C(=O)O)N=C(c2ccc(OCCCO)cc2)O[C@H]1c1ccccc1,0.758
